Experimental findings from the antibiotic and cytotoxicity screens of Wong et al. (2023) are described below.

Structures are written as SMILES. The whole screen tested about 39,000 compounds, of which about 1,500 (3.8%) were called active. The entries come from a sample that favours actives as a whole.

This assay relates to HSkMC (human skeletal muscle cells). In words: cytotoxicity call (relative viability < 0.9). Particulars: 10 µM.
As to `Cc1noc(C)c1S(=O)(=O)Nc1ccc2c(c1)C(=O)N([C@@H](C)CO)C[C@@H](C)[C@@H](CN(C)C(=O)Nc1cccc3ccccc13)OCCCC[C@H](C)O2`, the cytotoxicity call is “inactive”.

Consider `C[C@H](CO)N1C[C@H](C)[C@H](CN(C)Cc2ccc(C(=O)O)cc2)Oc2ccc(NC(=O)CCN3CCOCC3)cc2C1=O`, for which the cytotoxicity call was “inactive”.

In the case of `C[C@H]1CN([C@@H](C)CO)C(=O)c2cccc(NC(=O)c3nc4ccccc4s3)c2O[C@@H]1CN(C)Cc1ccc(C(F)(F)F)cc1`, the cytotoxicity call is “active”.

For the molecule `CC(C)Nc1ncnc(N)c1[N+](=O)[O-]`, the cytotoxicity call is “inactive”.

Consider `CC(/C=C/C(=O)NO)=C\c1ccccc1OCc1cn(C[C@@H]2CCCN2S(=O)(=O)c2ccc(C)cc2)nn1`, for which the cytotoxicity call is “inactive”.

Turning to `CC(C)(C)[S@](=O)N1Cc2cc(C(=O)N3CCCCC3)nc(-c3cccc(C4=CCCC4)c3)c2[C@@H]1CCO`, the cytotoxicity call is “inactive”.

Consider `C[C@@H]1CCCCO[C@H](CN(C)Cc2ccc3c(c2)OCO3)[C@H](C)CN([C@H](C)CO)C(=O)c2cc(NC(=O)Nc3ccccc3)ccc2O1`, for which the cytotoxicity call is “inactive”.

On to `COC(=O)[C@H](Cc1ccccc1)N1CC2=CCCC=C[C@H]2[C@@H]1[C@@H](O)CCn1cc(CCC(=O)NO)nn1`, for which the cytotoxicity call was “inactive”.

As to `COc1ccc2c3c(n(c2c1)C)[C@@H](CO)N(CC1CCOCC1)C[C@]13CCN(CC1)C(=O)c1cnccn1`, the cytotoxicity call is “inactive”.

Take `C[C@@H]1CN([C@H](C)CO)C(=O)c2cc(NC(=O)Nc3ccccc3)ccc2O[C@@H](C)CCCCO[C@H]1CN(C)Cc1ccc(Cl)c(Cl)c1`: the cytotoxicity call was “active”.

As for `COc1ccc(S(=O)(=O)Nc2ccc3c(c2)CC(=O)N([C@@H](C)CO)C[C@H](C)[C@H](CN(C)Cc2ccc(Cl)c(Cl)c2)O3)cc1`, the cytotoxicity call was “active”.

With `O=C(Nc1ccc(Cl)cc1C(=O)c1ccc(Cl)cc1)c1cc(Br)ccc1NS(=O)(=O)c1ccc(Cl)cc1`, the cytotoxicity call is “inactive”.

Consider `COc1ccc(S(=O)(=O)Nc2ccc3c(c2)CC(=O)N([C@H](C)CO)C[C@@H](C)[C@H](CN(C)C(=O)Nc2c(C)noc2C)O3)cc1`, for which the cytotoxicity call is “inactive”.

In the case of `C[C@@H]1CN([C@H](C)CO)C(=O)Cc2cc(NC(=O)CCCCCC(=O)Nc3ccccc3N)ccc2O[C@@H]1CN(C)Cc1ccc(Oc2ccccc2)cc1`, the cytotoxicity call is “active”.

With `COC(=O)[C@H](Cc1ccccc1)N1CC2=C[C@@H](C3CC3)n3c(=O)n(C)c(=O)n3[C@H]2[C@@H]1[C@@H](O)CCn1cc(-c2cccc(/C=C/C(=O)NO)c2)nn1`, the cytotoxicity call is “inactive”.

In the case of `NC(=O)CNC(=O)c1cccc(Cl)c1`, the cytotoxicity call is “inactive”.

`C[C@@H]1CN([C@H](C)CO)C(=O)c2cc(NC(=O)Cc3ccccc3)ccc2O[C@@H](C)CCCCO[C@@H]1CN(C)C(=O)C1CCCCC1`: the cytotoxicity call is “inactive”.

In the case of `COc1ccccc1-c1cccc(-c2nc(C(=O)NCc3ccncc3)cc3c2[C@@H](CCO)N([S@](=O)C(C)(C)C)C3)c1`, the cytotoxicity call is “inactive”.

`C[C@@H]1CCCCO[C@@H](CN(C)C(=O)CCC(F)(F)F)[C@H](C)CN([C@H](C)CO)C(=O)c2cc(NC(=O)c3ccccc3)ccc2O1`: the cytotoxicity call was “inactive”.

Turning to `C[C@@H]1CCCCO[C@@H](CN(C)C(=O)c2ccccc2)[C@H](C)CN([C@H](C)CO)C(=O)c2cc(NC(=O)Nc3ccc(C(F)(F)F)cc3)ccc2O1`, the cytotoxicity call was “inactive”.

Take `C[C@H]1CN([C@@H](C)CO)C(=O)Cc2cc(NC(=O)Nc3ccc4c(c3)OCO4)ccc2O[C@@H]1CN(C)Cc1ccc(-c2ccccc2)cc1`: the cytotoxicity call is “inactive”.

For the molecule `C[C@@H]1CN([C@@H](C)CO)C(=O)c2cc(NC(=O)Nc3ccc(C(F)(F)F)cc3)ccc2O[C@@H]1CN(C)Cc1ccc(Oc2ccccc2)cc1`, the cytotoxicity call is “active”.

`COc1ccc(CN(C)C[C@@H]2Oc3c(NC(=O)c4cc(C)nn4C)cccc3C(=O)N([C@H](C)CO)C[C@H]2C)cc1`: the cytotoxicity call was “inactive”.

In the case of `COc1ccc2c3c([nH]c2c1)[C@@H](CO)N(CC1CCCCC1)C[C@]13CCN(CC1)C(=O)NC1CCCC1`, the cytotoxicity call is “inactive”.

With `Cc1ccc(S(=O)(=O)N(C)C[C@H]2Oc3c(NC(=O)Nc4ccc(C(F)(F)F)cc4)cccc3C(=O)N([C@H](C)CO)C[C@@H]2C)cc1`, the cytotoxicity call was “inactive”.

With `CC(C)NC(=O)N(C)C[C@@H]1OCCCC[C@H](C)Oc2ccc(NC(=O)C3CCCCC3)cc2C(=O)N([C@H](C)CO)C[C@@H]1C`, the cytotoxicity call is “inactive”.

For the molecule `C[C@@H]1CN([C@H](C)CO)C(=O)c2cc(NS(=O)(=O)c3cn(C)cn3)ccc2O[C@@H]1CN(C)Cc1ccncc1`, the cytotoxicity call was “inactive”.

As to `Cc1ccc(C(=O)Nc2cccc(C(F)(F)F)c2)cc1Nc1nc(-c2cccnc2)nc2c1cnn2C`, the cytotoxicity call was “inactive”.

As for `O=C(NC1Cc2ccccc2C1)[C@H]1[C@H](CO)[C@H]2Cn3c(cccc3=O)[C@H]2N1C(=O)c1cnccn1`, the cytotoxicity call was “inactive”.

Take `CC(C)[Si](C#Cc1ccc(Oc2ccccc2)cc1)(O[Si](C#Cc1ccc(Oc2ccccc2)cc1)(C(C)C)C(C)C)C(C)C`: the cytotoxicity call is “inactive”.

Take `O=C(C[C@H]1C=C[C@@H](NC(=O)Nc2cc(F)ccc2F)[C@@H](CO)O1)NCCCN1CCOCC1`: the cytotoxicity call was “inactive”.

For the molecule `C[C@H](CO)N1C[C@H](C)[C@H](CN(C)C(=O)Nc2ccc(C(F)(F)F)cc2)Oc2ccc(NC(=O)Nc3ccc(C(F)(F)F)cc3)cc2C1=O`, the cytotoxicity call was “inactive”.

Turning to `COc1cccc(CNC(=O)c2cc3c(c(-c4cccc(-c5ccc(C#N)cc5)c4)n2)[C@H](CCO)N([S@@](=O)C(C)(C)C)C3)c1`, the cytotoxicity call was “inactive”.

Regarding `CC(C)(C)c1ccc(C(=O)CCCN2CCC(OC(c3ccccc3)c3ccccc3)CC2)cc1`, the cytotoxicity call is “active”.

Consider `O=C(N[C@H]1CC[C@@H](CCNS(=O)(=O)c2ccc(F)cc2)O[C@H]1CO)C1CC1`, for which the cytotoxicity call is “inactive”.

Consider `CC(C)CC#Cc1cnc2c(c1)C(=O)N([C@H](C)CO)C[C@@H](C)[C@H](CN(C)C(=O)CCN1CCCCC1)O2`, for which the cytotoxicity call is “inactive”.

With `O=C(C[C@@H]1C=C[C@@H](NC(=O)Cc2ccccn2)[C@@H](CO)O1)NCCCN1CCOCC1`, the cytotoxicity call was “inactive”.

Consider `CN1CCN(C(=O)C[C@@H]2CC[C@H]3[C@@H](COC[C@@H](O)CN3C(=O)C3CCCC3)O2)CC1`, for which the cytotoxicity call was “inactive”.

Consider `COc1ccc([C@H]2CC=CC[C@H](C)Oc3ccccc3C(=O)N(C)[C@@H](Cc3ccccc3)C(=O)N2)c(OC)c1`, for which the cytotoxicity call is “inactive”.

With `C[C@H]1CN([C@@H](C)CO)C(=O)c2cc(NC(=O)Nc3ccccc3)ccc2O[C@@H]1CN(C)Cc1ccc(Cl)c(Cl)c1`, the cytotoxicity call is “inactive”.

Turning to `COc1ccc(S(=O)(=O)Nc2ccc3c(c2)C(=O)N([C@@H](C)CO)C[C@H](C)[C@@H](CN(C)C(=O)Nc2ccc4c(c2)OCO4)OCCCC[C@H](C)O3)cc1`, the cytotoxicity call is “inactive”.

`COc1ccccc1C#Cc1cnc2c(c1)C(=O)N([C@H](C)CO)C[C@@H](C)[C@@H](CN(C)S(=O)(=O)c1cn(C)cn1)O2`: the cytotoxicity call is “inactive”.

As to `C[C@@H]1CN([C@@H](C)CO)C(=O)c2cc(NC(=O)Nc3ccc(F)cc3)ccc2O[C@@H]1CN(C)Cc1ccc(Cl)c(Cl)c1`, the cytotoxicity call was “active”.
